Unmarked numbers belong to inactive results. Results filed as inconclusive are left out. The source made the active and inactive calls. Unless noted, the call rests on the fitted dose curve; in most records, active means well fitted curve in the direction sought with a large enough effect; inconclusive means small, poorly fitted or top-dose-only effect, or another doubt; inactive means no such curve, though single readings can be large; an effect the other way counts as inactive or inconclusive.

For assay [1], the target named is Cytochrome P450 1A2 (Homo sapiens) (UniProt P05177). As to the kind of experiment: p450-cyp1a2 (AID 410; calls by dose curve; further: potency means the concentration at half of the fitted maximal effect). The method, boiled down: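 O-Demethylation of luciferin 6' methyl ether by human CYP1A2 is monitored as luciferase luminescence. Substrate sits at Km (100uM); enzyme is 20nM. Values are scaled to 57 uM furafylline as maximal inhibition.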
Assay [2] can be described thus: NFAT Signaling Pathway (AID 444; active means well fitted curve in either direction with a large enough effect, not every such curve was filed as active;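 further: carbachol stimulus at about its EC50 of 1 µM final; on the % scale 0 is the no-effect control and ±100 the full control effect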). Particulars: Jurkat NFAT-bla M1, carbachol, beta-lactamase ratio, 5 h; at 17.2 µM (top of the series) unless noted. An outline of the steps:
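Read-out: CCF4 FRET ratio (460 nm/530 nm) after 1 h RT dye loading, used for %activity and AC50 from titration series. Cells: Jurkat NFAT-β-lactamase/M1 line, treated with compound plus 1 uM carbachol for 5 h, 37 °C.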

The target of assay [3] is Glucocorticoid receptor (Homo sapiens) (UniProt P04150). The assay is described as follows: GR-GFP Redistribution (AID 450;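 active means compounds whose dose series gives a full or clear partial fitted curve of increased nuclear translocation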; further: potency means the concentration at half of the fitted maximal effect).
The target is the same in assay [4]. As to the kind of experiment: GR-EFC Redistribution (AID 451; calls by dose curve; further: potency means the concentration at half of the fitted maximal effect). Particulars: CHO-K1 GR-EFC translocation, beta-gal luminescence, 2 h. The method, boiled down: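 Translocation of GR-ED fusion to nuclear EA restores b-gal, read by luminescence after 1 h room-temperature detection. Engineered CHO-K1 biosensor cells, 1,000/well, exposed 2 h at 37 C to titrations up to 46 uM final.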

The target in assay [5] is 3',5'-cyclic-AMP phosphodiesterase 4B (Homo sapiens) (UniProt Q07343). As to the kind of experiment: qHTS Assay for Inhibitors of PDE-IV (AID 607; active means well fitted activation curve with a large enough effect in the main read-out, with a control signal flat, not every such curve was filed as active; further: % of control where 0% means no effect). The method, boiled down: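 Cell-based read-out of cAMP via a modified cyclic nucleotide-gated channel and membrane potential dye (535/590 nm) in HEK293 cells expressing PDE4 endogenously. Compounds tested up to 22.9 uM final; 100 uM RO 20-1724 reference.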
On the technique in general: In qHTS, concentration-response curves come from the screen itself.

Assay [6] addresses Guanine nucleotide-binding protein G(i) subunit alpha-1 (Homo sapiens) (UniProt P63096). As to the kind of experiment: qHTS Assay for Inhibitors of RGS12 GoLoco Motif Activity (Green Fluorophore) (AID 879).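 Further: 0% = labeled peptide with Gαi1 and full inhibition = labeled peptide alone without protein; negative values mean loss of peptide binding seen as reduced polarization.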 The method, boiled down: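 A drop in FITC polarization marked displacement of the FITC-tagged RGS12 GoLoco peptide (10 nM) from Gαi1 (50 nM). Compounds were incubated 10 min at room temperature in Tris pH 7.5 buffer containing 150 mM NaCl, 0.1 mM GDP and 0.05% NP40; unlabeled peptide titration served as control.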

The target in assay [7] is Cytochrome P450 2C9 (Homo sapiens) (UniProt P11712). The assay is described as follows: qHTS Assay for Inhibitors and Substrates of Cytochrome P450 2C9 (AID 883). Further: nearly all actives have a fitted effect of over 60% in size. Further: potency means the concentration at half of the fitted maximal effect. On activity change, negative = inhibition: on the % scale 0 is the no-effect control and ±100 the full control effect. The method, boiled down: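 Inhibition of CYP2C9 is scored as loss of luminescence, with 57uM sulphaphenazole defining 100% inhibition. Substrate Luciferin-H is used at 100uM, equal to its KM; enzyme at 10nM in 25mM KPO4, 60 min at 37C with NADPH regeneration.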

The target of assay [8] is Cytochrome P450 3A4 (Homo sapiens) (UniProt P08684). As to the kind of experiment: qHTS Assay for Inhibitors and Substrates of Cytochrome P450 3A4 (AID 884). Further: nearly all actives have a fitted effect of over 50% in size. Further: potency means the concentration at half of the fitted maximal effect. The method, boiled down:
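Luminescent readout of luciferin produced by CYP3A4 (20 nM) dealkylation of Luciferin-PPXE, 25 uM (its KM). NADPH-driven reaction ran 60 min at RT after 10 min compound preincubation; data scaled to 57 uM ketoconazole as 100% inhibition.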

Assay [9] shares this target. The assay is described as follows: qHTS Assay for Activators of Cytochrome P450 3A4 (AID 885). Further: nearly all actives have a fitted effect of over 65% in size. The method, boiled down: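 Luminescent readout of luciferin formed from 25 uM Luciferin-PPXE (KM level) by 20 nM CYP3A4 in 200 mM KPO4, with 60 min NADPH-driven reaction at room temperature after 10 min compound exposure. Ketoconazole (57 uM) defined 100% inhibition.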
Assay [10] concerns the target Cytochrome P450 2C19 (Homo sapiens) (UniProt P33261). As to the kind of experiment: qHTS Assay for Inhibitors and Substrates of Cytochrome P450 2C19 (AID 899). Further: nearly all actives have a fitted effect of over 60% in size. Further: potency means the concentration at half of the fitted maximal effect. The method, boiled down: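 5nM enzyme + 10uM Luciferin-H EGE (=KM), 50mM KPO4; cpd pin-transferred, 10 min 37C; NADPH regen, 60 min 37C; stopped w/ luciferin detection reagent, 20 min; luminescence. Normalized to 57uM ketoconazole (AC100).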

The nature of assay [11]: qHTS Assay for Identification of Small Molecule Agonists for Thrombopoietin (TPO) Signaling Pathway (AID 917). Further: potency means the concentration at half of the fitted maximal effect. The method, boiled down:
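First, Ba/F3 cells with human TPO receptor were held overnight without IL-3. Next, compounds and TPO (26 pM final) were added. After 24 hrs at 37 C, luciferase detection reagent was added and luminescence measured following 10 min at room temperature.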

The nature of assay [12]: qHTS Assay for Identification of Small Molecule Agonists for NFkB Signaling Pathway (AID 928; calls by dose curve). The settings on record: NFkB beta-lactamase reporter cells, blue/green ratio. An outline of the steps:
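Activators were sought with TNF alpha co-added at 10 pM final (its EC50) to beta-lactamase reporter cells. Cells were plated in OPTI MEM with 0.5% FBS and exposed for 5 hrs at 37 C. The FRET substrate ratio was read at 460 and 530 nm.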

Assay [13] concerns the target Pyruvate kinase (Leishmania mexicana) (UniProt Q27686). The assay is described as follows: qHTS Validation Assay for Inhibitors of Leishmania Mexicana Pyruvate Kinase (AID 945). Further: potency means the concentration at half of the fitted maximal effect.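 On activity change, negative = inhibition: 0% = DMSO only neutral control wells.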 The method, boiled down:
(§1)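 Eight-point qHTS titrations in triplicate, data normalized to DMSO neutral control. Reaction: 0.2 nM LmPYK E451W mutant, 0.5 mM PEP, 0.1 mM ADP, 7 mM MgCl2, pH 7.2, one hour at room temperature; luminescent ATP detection.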

Assay [14] addresses Pyruvate kinase PKM (Homo sapiens) (UniProt P14618). As to the kind of experiment: qHTS Assay for Activators of Human Muscle Pyruvate Kinase (AID 954; active means well fitted curve in the direction sought with a large enough effect, not every such curve was filed as active;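 further: 0% = uninhibited enzyme and -100% = no enzyme or full thiadiazolimine inhibition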). An outline of the steps:
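ATP production by PKM2 detected via luciferase luminescence after 1 h room-temperature reaction (0.1 nM enzyme, PEP at Km 0.5 mM, ADP 0.1 mM, pH 7.2 imidazole buffer). Inhibition scaled to no-enzyme control; activation referenced to 0.3 nM enzyme wells.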

For assay [15] the target is unchanged. The assay is described as follows: qHTS Assay for Inhibitors of Human Muscle Pyruvate Kinase (AID 958). The method, boiled down: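 Enzyme was run at intermediate activity so both inhibitors and activators could be detected. ATP formed from ADP and PEP by 0.1 nM human PKM2 during a 1 h room-temperature incubation was quantified by coupled luciferase luminescence.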

In assay [16] the target is Pyruvate kinase (Leishmania mexicana) (UniProt Q27686). As to the kind of experiment: qHTS Validation Assay for Activators of Leishmania Mexicana Pyruvate Kinase (AID 959). An outline of the steps:
as §1

The target of assay [17] is Alpha-galactosidase A (Homo sapiens) (UniProt P06280). As to the kind of experiment: Counterscreen for Glucocerebrosidase Inhibitors: qHTS Assay for Human alpha-Galactosidase at pH 4.5 (AID 992). Further: 0% is about no effect. An outline of the steps: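 Fluorogenic 1536-well qHTS at pH 4.5 (citrate, Tween-20): 2 nM enzyme, 80 uM 4-MU-alpha-galactoside, 20 min room temperature, NaOH/glycine stop. Titration 0.7 nM to 77 uM, data normalized to no-enzyme and full-activity controls, Hill-fitted AC50.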
For orientation: The purpose of a counterscreen is to sort out artefacts and off-target activity.

For assay [18], the target named is alpha-glucosidase (Oryza sativa, rice) (UniProt Q653V4). As to the kind of experiment: Counterscreen for Glucocerebrosidase Inhibitors: qHTS Assay for Rice alpha-Glucosidase at pH 5.0 (AID 997).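 Further: 0% = full activity with enzyme and -100% = basal without enzyme.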 An outline of the steps:
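Endpoint fluorogenic assay at pH 5.0: compounds (0.7 nM to 77 uM) titrated against 4 nM rice enzyme and 400 uM 4-MU-alpha-glucoside for 20 min at room temperature; NaOH/glycine stop, read ex 365/em 440 nm, Hill-fitted AC50.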

Assay [19] is described as follows: Stat Signaling Pathway (AID 446; active means well fitted curve in either direction with a large enough effect, not every such curve was filed as active;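 further: ME-180 cervical cancer cells given 40 pM IL-6 alongside compound; SIE-controlled beta-lactamase reporter measured as 460/530 nm FRET emission ratio; on the % scale 0 is the no-effect control and ±100 the full control effect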). The settings on record: ME-180 (cervical carcinoma) SIE beta-lactamase reporter, IL-6 stimulated, 5 h; at 17.2 µM (top of the series) unless noted. The method, boiled down:
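FRET read-out (405 nm excitation, 460/530 nm emission) of a beta-lactamase reporter under a STAT-inducible element in ME-180 cervical carcinoma cells. Cells with compound receive 40 pM IL-6 for 5 h. Values are normalised to AC90 stimulation and AC90 JAK-inhibitor controls.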

Assay [20] concerns the target Mitogen-activated protein kinase 10 (Mus musculus) (UniProt Q61831). The assay is described as follows: JNK3 AlphaScreen Assay (AID 530; active means well fitted curve in either direction with a large enough effect, not every such curve was filed as active;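 further: kinase came from lysate of stimulated human HepG2 cells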; further: potency means the concentration at half of the fitted maximal effect;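 on activity change, negative = inhibition: signal reports phosphorylation of biotinylated GST-cJun 1-79 at Ser73 with 10 µM ATP; on the % scale 0 is the no-effect control and ±100 the full control effect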). An outline of the steps: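 qHTS titrations with 15 min compound pre-incubation before adding ATP (10 uM final). Read-out: AlphaScreen of Ser73-phosphorylated biotin-GST-cJun using HepG2 lysate JNK3 activated by IL-1β and TNFα.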
On the technique in general: Alpha assays give light when donor and acceptor beads are brought close together.

Assay [21] in a line: qHTS Assay for Identification of Small Molecule Antagonists for NFkB Signaling Pathway (AID 895; active means well fitted inhibition curve with a large enough effect in the signal ratio, with a control signal flat, not every such curve was filed as active; the % refers to the signal ratio; further: potency means the concentration at half of the fitted maximal effect). An outline of the steps:
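Beta-lactamase reporter read-out (460 and 530 nm emission ratio, 405 nm excitation, 2 hrs substrate loading RT) after 5 hr stimulation with 10 pM TNF alpha in compound-treated NFkB-bla ME-180 cells in low-serum medium.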

The target in assay [22] is DNA dC->dU-editing enzyme APOBEC-3G (Homo sapiens) (UniProt Q9HC16). The assay is described as follows: qHTS for inhibitors of Vif-A3G interactions: Validation (AID 588379). Further: 0% is about no effect. The method, boiled down: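 Yellow fluorescence (Ex 488, Em 500-530) of Vif-coexpressing HeLa A3G-eYFP cells, scanned by Acumen cytometer, reports blocked A3G degradation. Cells plated at 700/well overnight at 37 deg C before compound addition, then a further overnight compound incubation at 37 deg C.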

In assay [23] the target is Cytochrome P450 2D6 (Homo sapiens) (UniProt P10635). As to the kind of experiment: qHTS Assay for Inhibitors and Substrates of Cytochrome P450 2D6 (AID 891).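 Further: luciferin methyl ether substrate demethylated by CYP2D6 with NADPH regeneration; on the % scale 0 is the no-effect control and ±100 the full control effect; nearly all actives have a fitted effect of over 60% in size.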 An outline of the steps:
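Luminescent read-out of luciferin formed by 5 nM human CYP2D6 demethylating 30 uM Luciferin-ME EGE (Km level) over 60 min at room temperature after NADPH regeneration addition. Data normalized to full inhibition by 1.43 uM quinidine.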

Assay [24] concerns the target Ubiquitin carboxyl-terminal hydrolase 1 (Homo sapiens) (UniProt O94782). As to the kind of experiment: Inhibitors of USP1/UAF1: Pilot qHTS (AID 504865).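 Further: rhodamine fluorescence freed from ubiquitin-rhodamine substrate followed over time; top concentration of the series differs between compounds; on the % scale 0 is the no-effect control and ±100 the full control effect; nearly all actives have a fitted effect of over 35% in size.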 The method, boiled down: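 USP1/UAF1 complex (1nM) preincubated with compound 15 min at room temperature, then Ub-Rho substrate (150nM final) added. Fluorescence read kinetically at 480/540 nm, 6 reads every 60 seconds. Buffer: 50mM HEPES pH 7.8, 0.5mM EDTA, 0.1 mg/ml BSA, 1mM TCEP, 0.01% Tween-20.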

Sequence of Glucocorticoid receptor (Homo sapiens) (P04150 whole entry, looked up, the tested form may be a part): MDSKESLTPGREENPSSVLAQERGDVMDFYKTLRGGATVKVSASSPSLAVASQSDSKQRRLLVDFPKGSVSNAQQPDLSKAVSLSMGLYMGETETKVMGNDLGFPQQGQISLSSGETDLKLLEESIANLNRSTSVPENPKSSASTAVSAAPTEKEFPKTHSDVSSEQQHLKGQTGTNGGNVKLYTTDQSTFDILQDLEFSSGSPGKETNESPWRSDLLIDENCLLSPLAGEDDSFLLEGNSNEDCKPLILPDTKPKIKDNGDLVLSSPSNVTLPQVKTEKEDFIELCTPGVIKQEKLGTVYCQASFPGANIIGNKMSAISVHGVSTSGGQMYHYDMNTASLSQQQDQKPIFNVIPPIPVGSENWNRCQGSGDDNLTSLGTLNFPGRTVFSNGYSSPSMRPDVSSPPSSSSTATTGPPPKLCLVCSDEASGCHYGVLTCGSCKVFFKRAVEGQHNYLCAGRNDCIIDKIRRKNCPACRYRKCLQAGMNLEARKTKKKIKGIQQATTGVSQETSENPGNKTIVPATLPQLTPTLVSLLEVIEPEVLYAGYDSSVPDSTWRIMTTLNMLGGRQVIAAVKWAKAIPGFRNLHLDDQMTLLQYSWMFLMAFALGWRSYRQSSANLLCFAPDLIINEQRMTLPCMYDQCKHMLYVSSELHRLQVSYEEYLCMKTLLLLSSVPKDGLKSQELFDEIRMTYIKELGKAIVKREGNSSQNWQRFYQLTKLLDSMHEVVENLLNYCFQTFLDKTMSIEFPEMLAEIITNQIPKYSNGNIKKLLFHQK
Sequence of Pyruvate kinase (Leishmania mexicana) (Q27686 2-499 E452W): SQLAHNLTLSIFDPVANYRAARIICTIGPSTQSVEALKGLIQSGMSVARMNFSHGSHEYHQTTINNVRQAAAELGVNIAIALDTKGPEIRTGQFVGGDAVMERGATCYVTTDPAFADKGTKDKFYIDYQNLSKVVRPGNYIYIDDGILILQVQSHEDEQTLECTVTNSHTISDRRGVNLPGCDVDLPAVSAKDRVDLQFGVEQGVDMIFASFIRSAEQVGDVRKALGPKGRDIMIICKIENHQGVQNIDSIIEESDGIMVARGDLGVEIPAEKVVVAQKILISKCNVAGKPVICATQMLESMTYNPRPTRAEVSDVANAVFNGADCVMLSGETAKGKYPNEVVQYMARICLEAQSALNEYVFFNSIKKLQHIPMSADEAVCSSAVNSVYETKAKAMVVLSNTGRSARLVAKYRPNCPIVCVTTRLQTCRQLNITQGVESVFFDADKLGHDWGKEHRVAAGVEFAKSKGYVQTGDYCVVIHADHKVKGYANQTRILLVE
Sequence of Cytochrome P450 2C19 (Homo sapiens) (P33261 whole entry, looked up): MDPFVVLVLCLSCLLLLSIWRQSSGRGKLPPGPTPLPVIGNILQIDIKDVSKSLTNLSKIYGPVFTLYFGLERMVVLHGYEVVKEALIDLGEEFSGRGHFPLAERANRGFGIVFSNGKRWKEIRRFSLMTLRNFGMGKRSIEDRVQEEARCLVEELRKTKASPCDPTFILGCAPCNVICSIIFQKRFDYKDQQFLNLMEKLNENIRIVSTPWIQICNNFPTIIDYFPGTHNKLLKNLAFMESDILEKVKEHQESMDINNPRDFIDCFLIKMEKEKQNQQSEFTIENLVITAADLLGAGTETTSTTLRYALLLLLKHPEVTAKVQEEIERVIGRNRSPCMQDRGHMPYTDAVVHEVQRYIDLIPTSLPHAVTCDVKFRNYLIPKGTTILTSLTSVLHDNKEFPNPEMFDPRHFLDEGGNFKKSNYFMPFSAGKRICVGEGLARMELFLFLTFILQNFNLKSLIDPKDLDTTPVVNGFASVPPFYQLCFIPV
Sequence of Pyruvate kinase PKM (Homo sapiens) (P14618 whole entry, looked up): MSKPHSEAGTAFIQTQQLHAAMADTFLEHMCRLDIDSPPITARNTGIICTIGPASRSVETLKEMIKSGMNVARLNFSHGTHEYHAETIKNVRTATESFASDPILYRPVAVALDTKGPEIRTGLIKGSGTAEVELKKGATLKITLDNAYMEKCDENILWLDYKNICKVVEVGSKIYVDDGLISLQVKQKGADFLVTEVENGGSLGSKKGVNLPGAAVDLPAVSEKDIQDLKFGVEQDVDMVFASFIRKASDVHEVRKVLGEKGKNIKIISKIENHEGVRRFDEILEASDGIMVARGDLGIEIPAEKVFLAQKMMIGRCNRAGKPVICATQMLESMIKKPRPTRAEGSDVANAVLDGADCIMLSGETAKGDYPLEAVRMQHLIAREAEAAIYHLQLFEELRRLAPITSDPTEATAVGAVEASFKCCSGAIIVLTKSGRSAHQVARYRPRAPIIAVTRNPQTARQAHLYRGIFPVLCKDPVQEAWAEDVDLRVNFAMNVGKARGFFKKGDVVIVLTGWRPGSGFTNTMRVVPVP
Sequence of DNA dC->dU-editing enzyme APOBEC-3G (Homo sapiens) (Q9HC16 whole entry, looked up): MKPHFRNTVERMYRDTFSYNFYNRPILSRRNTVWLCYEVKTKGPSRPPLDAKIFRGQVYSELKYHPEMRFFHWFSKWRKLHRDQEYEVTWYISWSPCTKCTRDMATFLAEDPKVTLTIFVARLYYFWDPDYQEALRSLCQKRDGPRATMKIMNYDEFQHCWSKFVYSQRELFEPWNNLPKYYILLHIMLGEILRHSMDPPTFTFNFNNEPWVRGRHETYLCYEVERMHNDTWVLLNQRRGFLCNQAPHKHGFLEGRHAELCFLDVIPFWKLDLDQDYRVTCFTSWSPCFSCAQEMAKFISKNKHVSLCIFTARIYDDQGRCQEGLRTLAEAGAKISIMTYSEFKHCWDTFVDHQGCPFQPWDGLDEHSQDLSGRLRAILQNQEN
Sequence of Cytochrome P450 3A4 (Homo sapiens) (P08684 whole entry, looked up): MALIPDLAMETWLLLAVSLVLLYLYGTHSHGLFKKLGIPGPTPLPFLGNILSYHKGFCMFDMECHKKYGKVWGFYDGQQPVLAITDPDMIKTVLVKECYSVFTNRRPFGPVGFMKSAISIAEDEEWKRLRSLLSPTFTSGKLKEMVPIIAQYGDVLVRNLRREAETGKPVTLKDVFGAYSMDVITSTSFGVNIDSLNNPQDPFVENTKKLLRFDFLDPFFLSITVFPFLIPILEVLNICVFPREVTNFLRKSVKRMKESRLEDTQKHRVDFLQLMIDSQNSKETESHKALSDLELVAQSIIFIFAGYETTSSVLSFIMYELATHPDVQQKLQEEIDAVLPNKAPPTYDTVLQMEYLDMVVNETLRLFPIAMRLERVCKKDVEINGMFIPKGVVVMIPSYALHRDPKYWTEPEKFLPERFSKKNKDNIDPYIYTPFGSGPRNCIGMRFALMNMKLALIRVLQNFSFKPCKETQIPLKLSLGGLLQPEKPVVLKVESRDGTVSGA
Sequence of Cytochrome P450 2C9 (Homo sapiens) (P11712 whole entry, looked up): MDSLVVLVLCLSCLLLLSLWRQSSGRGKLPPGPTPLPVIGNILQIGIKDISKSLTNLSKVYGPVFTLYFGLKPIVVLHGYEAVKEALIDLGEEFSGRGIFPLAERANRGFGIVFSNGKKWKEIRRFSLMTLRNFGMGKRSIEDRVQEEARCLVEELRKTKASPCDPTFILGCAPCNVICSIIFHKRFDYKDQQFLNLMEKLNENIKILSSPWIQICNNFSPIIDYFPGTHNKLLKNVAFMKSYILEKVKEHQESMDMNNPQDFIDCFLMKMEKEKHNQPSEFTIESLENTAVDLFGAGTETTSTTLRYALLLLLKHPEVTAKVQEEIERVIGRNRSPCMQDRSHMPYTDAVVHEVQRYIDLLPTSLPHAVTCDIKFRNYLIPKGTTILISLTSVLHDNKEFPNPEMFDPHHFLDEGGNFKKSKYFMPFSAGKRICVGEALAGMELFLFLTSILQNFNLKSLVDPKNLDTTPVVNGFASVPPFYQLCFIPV
Sequence of Cytochrome P450 1A2 (Homo sapiens) (P05177 whole entry, looked up): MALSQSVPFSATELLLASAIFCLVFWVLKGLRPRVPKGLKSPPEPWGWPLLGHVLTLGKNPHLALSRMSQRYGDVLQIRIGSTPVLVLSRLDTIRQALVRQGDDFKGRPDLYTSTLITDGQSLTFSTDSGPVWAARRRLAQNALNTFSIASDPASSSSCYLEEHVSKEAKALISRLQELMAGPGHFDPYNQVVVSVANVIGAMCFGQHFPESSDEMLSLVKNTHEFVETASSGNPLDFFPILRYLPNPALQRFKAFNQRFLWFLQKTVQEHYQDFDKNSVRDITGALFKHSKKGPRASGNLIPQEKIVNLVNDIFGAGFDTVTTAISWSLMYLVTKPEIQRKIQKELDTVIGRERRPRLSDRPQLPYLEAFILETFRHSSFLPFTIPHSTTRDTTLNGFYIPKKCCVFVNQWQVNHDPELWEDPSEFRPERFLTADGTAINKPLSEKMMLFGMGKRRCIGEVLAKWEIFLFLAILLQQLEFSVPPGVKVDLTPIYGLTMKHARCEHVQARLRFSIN
Sequence of 3',5'-cyclic-AMP phosphodiesterase 4B (Homo sapiens) (Q07343 whole entry, looked up): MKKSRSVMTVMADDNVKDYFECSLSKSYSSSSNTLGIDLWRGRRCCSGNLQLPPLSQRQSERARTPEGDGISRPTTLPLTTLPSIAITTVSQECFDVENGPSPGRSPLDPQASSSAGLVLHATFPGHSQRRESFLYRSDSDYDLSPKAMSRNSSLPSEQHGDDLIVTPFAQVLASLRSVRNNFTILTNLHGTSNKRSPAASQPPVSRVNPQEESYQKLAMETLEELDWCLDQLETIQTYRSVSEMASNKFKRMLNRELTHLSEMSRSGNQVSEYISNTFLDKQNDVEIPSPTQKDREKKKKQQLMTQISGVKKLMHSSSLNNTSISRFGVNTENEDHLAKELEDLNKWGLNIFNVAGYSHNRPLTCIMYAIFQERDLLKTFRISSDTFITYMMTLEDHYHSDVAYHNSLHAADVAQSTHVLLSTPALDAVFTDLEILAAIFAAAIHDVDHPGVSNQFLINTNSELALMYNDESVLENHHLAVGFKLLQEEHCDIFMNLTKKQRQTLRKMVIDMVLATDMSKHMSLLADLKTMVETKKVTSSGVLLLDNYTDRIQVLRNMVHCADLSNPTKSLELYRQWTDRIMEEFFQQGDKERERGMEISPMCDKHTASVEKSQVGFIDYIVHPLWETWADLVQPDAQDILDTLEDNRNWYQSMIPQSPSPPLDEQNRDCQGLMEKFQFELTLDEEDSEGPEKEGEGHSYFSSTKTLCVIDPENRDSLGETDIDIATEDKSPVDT

On to `COc1ccc(NC(=O)/C=C\c2ccc(Cl)cc2)cc1`, for which the Potency in [1] is 5.01 µM (active); in assay [3] it was more than 46 µM; in assay [4] it was more than 46 µM; in assay [8], 25.1 µM (active); in assay [10], 3.98 µM (active); in assay [11], 0.316 µM (active). The Potency is 1.41 µM (active) in assay [12], 10 µM (active) in assay [13] and 15.8 µM (active) in assay [15]. Further, in [2], the activity change, negative = inhibition was -10.1% [at 38 µM]. Moreover, the Potency result in assay [5], in [7], in assay [9] and in assay [16] was “inactive” throughout. In addition, the outcome in assay [6], in assay [14], in [17] and in assay [18] was inactive.
Consider `C[C@H](N)C1CCC(C(=O)Nc2ccncc2)CC1` (stereo partly specified), for which the Potency entry in assay [1], in assay [20], in assay [5], in [9] and in assay [13] was “inactive” each time. In addition, the activity change, negative = inhibition in assay [2] is 3.2% [at 38 µM]. Besides, in assay [19], the activity, negative = inhibition was -8.56% [at 38 µM]. Further, the values for the Potency in [4] and in [21] were more than 46 µM and 7.94 µM (active), respectively. Besides, the compound was called inactive in assay [14], in [17] and in assay [18].
In the case of `O=c1c(O)c(-c2ccc(O)cc2)oc2cc(O)ccc12`, the Potency in assay [1] is 0.1 µM (active); in [3], more than 46 µM; in assay [4], more than 46 µM; in assay [7] it was 10 µM (active). The Potency entry in assay [20], in [5] and in assay [9] was “inactive” in each case. The call in [22] was inactive.
As for `COc1cc2oc(-c3ccccc3)cc(=O)c2cc1O`, the Potency in [1] was 1 µM (active); in assay [3] it was more than 46 µM; in assay [4], more than 46 µM. In addition, the Potency result in assay [20], in assay [5], in assay [7] and in assay [8] was “inactive” throughout. For the same compound, the compound was classed as inactive in assay [22].
Regarding `C=C1CC[C@@H](O)C/C1=C/C=C1\CCC[C@]2(C)[C@@H]1CC[C@H]2[C@@H](C)CCCC(C)C`, the Potency entry in [1], in [20], in [5], in assay [7], in assay [23] and in [10] was “inactive” throughout. In addition, the Potency in assay [3] and in assay [4] was more than 46 µM in each case.
Turning to `O[C@@H]1[C@@H]2c3cc4c(cc3CN3CCC(=C[C@@H]1O)[C@H]23)OCO4`, the Potency in [1] is 15.8 µM (active); in assay [3], more than 20.6 µM; in assay [4], more than 20.6 µM. Moreover, the Potency result in assay [20], in assay [5] and in assay [24] was “inactive” throughout.
Regarding `C=C1CC[C@@H]2[C@](C)(CC[C@@H](O)[C@]2(C)CO)[C@@H]1C/C=C1/C(=O)OC[C@H]1O`, the Potency entry in [1], in assay [20], in [5], in [7], in [23] and in [10] was “inactive” in each case. The Potency in [3] and in assay [4] was more than 46 µM each time.
As for `O=c1cc(-c2cccc(O)c2O)oc2ccccc12`, the Potency in [1] is 1 µM (active); in [3], more than 46 µM; in assay [4] it was more than 46 µM; in assay [20], 3.98 µM (active); in assay [7], 12.6 µM (active). For the same compound, the Potency result in assay [5] and in [9] was “inactive” throughout. The result in assay [22] was inactive.

Source of the values: PubChem BioAssay (NCATS).
